Reference: PubChem BioAssay AID1851 (National Center for Advancing Translational Sciences (NCATS), 2009)
Several values for one entry are separate records, joined by “and”; a condition that tells them apart may be missing. Equal values may be shown once. Screen size: about 16,000 compounds; about 5,800 (36%) were called active. Another 23% or so got no clear call; they are omitted. The call rests on the fitted dose curve; in most records, active means well fitted curve in the direction sought with a large enough effect; inconclusive means small, poorly fitted or top-dose-only effect, or effect the other way; inactive means no such curve, though single readings can be large or run the other way. The list shows a part of the results.
On the % scale 0 is the no-effect control and ±100 the full control effect.

What follows are compounds tested against Cytochrome P450 2C19 (Homo sapiens) (UniProt P33261) (assay: Cytochrome panel assay with activity outcomes). Conditions: recombinant CYP, pro-luciferin dealkylation, luminescence, p450-cyp2c19; series mostly up to 57.1 µM; activity, negative = inhibition: at the top concentration.
Sequence of Cytochrome P450 2C19 (Homo sapiens) (P33261 whole entry, looked up): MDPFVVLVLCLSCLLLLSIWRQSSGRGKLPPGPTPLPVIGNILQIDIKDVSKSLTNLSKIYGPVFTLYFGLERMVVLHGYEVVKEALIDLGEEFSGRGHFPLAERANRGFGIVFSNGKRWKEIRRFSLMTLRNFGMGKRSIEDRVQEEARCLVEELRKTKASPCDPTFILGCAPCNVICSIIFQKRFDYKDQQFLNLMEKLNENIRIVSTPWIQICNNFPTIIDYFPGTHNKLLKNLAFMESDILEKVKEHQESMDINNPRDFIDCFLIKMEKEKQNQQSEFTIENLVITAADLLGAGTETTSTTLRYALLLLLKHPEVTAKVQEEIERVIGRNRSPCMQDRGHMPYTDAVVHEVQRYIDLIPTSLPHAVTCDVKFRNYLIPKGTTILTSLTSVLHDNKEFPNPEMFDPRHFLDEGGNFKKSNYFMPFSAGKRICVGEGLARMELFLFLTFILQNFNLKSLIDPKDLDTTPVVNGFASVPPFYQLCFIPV
In the case of Cc1ccc(CS(=O)(=O)CCC(=O)N2CCOCC2)cc1, the “activity, negative = inhibition” value is reported as -8.97% (inactive).
Cc1ccc(-c2nnc(-c3ccc4ccccc4c3)o2)cc1 was tested, and the activity, negative = inhibition was 10.3% [at 11.4 µM] (inactive).
With CC1(C)CC(NCc2ccc3c(c2)OCO3)CCO1 (centres undefined) the AC50 was 11.2 µM (active).
For CCOc1ccc2nc3cc(N=Nc4ccc(N)nc4N)ccc3c(N)c2c1, the activity, negative = inhibition was -6.5% [at 11.4 µM] (inactive).
With COc1ccccc1N1CCN(CCCCN2C(=O)CCC2=O)CC1 the AC50 was 10 µM (active).
In the case of Nc1nc(Cl)cc(N2CCC(c3cc(-c4ccc(Cl)cc4Cl)n[nH]3)CC2)n1, the AC50 is reported as 3.98 µM (active).
With Cn1c(=O)c(-c2ccc(Cl)cc2)nc2cncnc21 the “activity, negative = inhibition” value was -17.1% (inactive).
With N[C@@H](Cc1ccccc1)C(=O)O the activity, negative = inhibition was 8.56% [at 11.4 µM] (inactive).
With COc1ccc(NC(=O)Cn2cccc2)c(OC)c1 the AC50 was 2.24 µM (active).
In the case of Cc1cc(Cc2cc(Cc3cc(C)cc(C(C)(C)C)c3O)c(C)cc2C)c(O)c(C(C)(C)C)c1, the AC50 is reported as 1 µM (active).
For COc1cccc(-c2cncnc2NCCc2c[nH]c3ccc(OC)cc23)c1, the AC50 was 0.316 µM (active).
In the case of CCOC(=O)c1sc(NC(=O)CSc2nc(C)cc(C)c2C#N)c(C#N)c1C, the AC50 is reported as 5.62 µM (active).
Cc1nc(SCc2cccc(Oc3ccccc3)c2)n[nH]1 was tested, and the AC50 was 5.01 µM (active).
In the case of CC(=O)C1C(c2ccccc2OC(F)F)NC(=O)NC1(O)C(F)(F)F (centres undefined), the “activity, negative = inhibition” value is reported as -20.9% (inactive).
COc1ccc(NC(=O)C2(c3ccc(NC(=O)c4ccc(OC(C)=O)cc4)cc3)CCCC2)cc1 was tested, and the “activity, negative = inhibition” value was 0.405% (inactive).
For Cc1ccccc1-c1cncnc1Nc1ccccc1, the AC50 was 3.16 µM (active).
In the case of COc1cccc(Cn2c(=O)c(-c3cc(F)cc(F)c3)nc3cnc(N(C)C)nc32)c1, the “activity, negative = inhibition” value is reported as 2.39% (inactive).
Cc1ccccc1-c1nc(N2CCN(C)CC2)c2ccccc2n1 was tested, and the “activity, negative = inhibition” value was -8.98% (inactive).
With O=C(c1cnccn1)N1CCC[C@@]2(CCN(Cc3ccncc3)C2)C1 the AC50 was 10 µM (active).
With Cc1cc2ccccc2c[n+]1CC(O)C[n+]1cc2ccccc2cc1C the activity, negative = inhibition was 3.92% [at 11.4 µM] (inactive).
CN(C)c1ncnc2ccc(-c3ccccc3C(F)(F)F)cc12 was tested, and the AC50 was 3.98 µM (active).
COc1ccc([C@@H]2Sc3ccccc3N(CCN(C)C)C(=O)[C@@H]2OC(C)=O)cc1 was tested, and the “activity, negative = inhibition” value was 11.9% (inactive).
With CCC1C(=O)OCC1Cc1cncn1C (centres undefined) the AC50 was 7.94 µM (active).
With CN1CCN(c2ncc3nc(CCc4ccccc4)c(=O)n(Cc4ccc(F)cc4)c3n2)CC1 the “activity, negative = inhibition” value was -34.9% (inactive).
For CCc1sc(N(C(=O)Cc2ccccc2)c2cccc(F)c2)nc1-c1ccc(C)cc1, the AC50 was 2.82 µM (active).
In the case of O=c1c(-c2ccccc2)nc2cnc(N3CCOCC3)nc2n1-c1ccccc1, the “activity, negative = inhibition” value is reported as -17.9% (inactive).
In the case of CN(C)C(=O)c1ccc(-c2cncnc2NCCc2cnc[nH]2)cc1, the AC50 is reported as 10 µM (active).
In the case of COc1ccc(-n2c(=O)c(C)nc3cnc(N4CCNCC4)nc32)cc1, the “activity, negative = inhibition” value is reported as -4.91% (inactive).
CCOC(=O)Nc1ccc(C(=O)NCC2CCCO2)cc1 (centres undefined) was tested, and the “activity, negative = inhibition” value was 14.5% (inactive).
For O=C1NC(=O)C(c2ccccc2)(c2ccccc2)N1, the “activity, negative = inhibition” value was 10.9% (inactive).
For COc1ccc(N=C2S/C(=C\c3ccc(C)s3)C(=O)N2CC(C)C)cc1, the “activity, negative = inhibition” value was -27% (inactive).
Cc1c(NC(=O)CN2C(=O)C3C4C=CC(C4)C3C2=O)c(=O)n(-c2ccccc2)n1C (centres undefined) was tested, and the “activity, negative = inhibition” value was -21.4% (inactive).
With O=C(N/N=C/c1ccc([N+](=O)[O-])o1)c1cc(-c2ccncc2)nc2ccccc12 the AC50 was 2.82 µM (active).
With Cc1nnc(SCC(=O)NCC2CCCCC2)n(N)c1=O the “activity, negative = inhibition” value was 14.4% (inactive).
For CSc1nncc(-c2ccc(F)c(F)c2)n1, the AC50 was 11.2 µM (active).
In the case of O=C1C(=O)c2ccccc2C(O)=C1C(CCc1ccccc1)C1=C(O)c2ccccc2C(=O)C1=O, the activity, negative = inhibition is reported as 21.7% [at 11.4 µM] (inactive).
With CCN(CC(=O)NCc1cccs1)S(=O)(=O)c1ccc(C(C)C)cc1 the AC50 was 5.62 µM (active).
With CSc1cccc(NC(=O)Cn2cccc2)c1 the AC50 was 6.31 µM (active).
Cc1cc(OCCn2cc(/C(N)=N/O)c3ccccc32)ccc1Cl was tested, and the AC50 was 0.708 µM (active).
For COc1ccc(C(=O)N2CCC[C@@]3(CCN(Cc4ccc(C#N)cc4)C3)C2)cc1, the “activity, negative = inhibition” value was -8.34% (inactive).
CCN(CC)c1nc(Nc2ccccc2)nc(Oc2ccc(C(=O)OC)cc2)n1 was tested, and the AC50 was 7.94 µM (active).
With CCOC(=O)c1c(NC(=O)Nc2ccccc2)sc(C)c1C the AC50 was 5.01 µM (active).
With CS(=O)(=O)N1CCC2(CC1)CN(C(c1ccccc1)c1ccccc1)C2 the “activity, negative = inhibition” value was 6.14% (inactive).
COc1ccc2cc3[n+](cc2c1OC)CCc1cc2c(cc1-3)OCO2 was tested, and the activity, negative = inhibition was -19.4% [at 25.6 µM] (inactive).
With O=c1c(-c2ccccc2)c(O)c2cccc3c2n1CCC3 the “activity, negative = inhibition” value was -6.66% (inactive).
In the case of COc1ccccc1CN1CCC2(CC1)CCN(C(=O)c1ccco1)CC2, the “activity, negative = inhibition” value is reported as -17.8% (inactive).
In the case of CN(C)S(=O)(=O)c1ccc(NC(=O)COC(=O)c2ccccn2)cc1, the “activity, negative = inhibition” value is reported as -16% (inactive).
COc1ccc([C@@H](Nc2ccccn2)c2cc(C(C)(C)C)cc(C(C)(C)C)c2O)cc1 was tested, and the AC50 was 2.51 µM (active).
With O=C(O)[C@@H]1Cc2c([nH]c3ccccc23)[C@@H](CCCCO)N1 the activity, negative = inhibition was 17.4% [at 11.4 µM] (inactive).
O=C(CSc1nnc2c3ccccc3c3ccccc3c2n1)Nc1ccccc1 was tested, and the AC50 was 2 µM (active).
COc1ccc(C(=O)c2c[nH]c(C(=O)NCc3cccs3)c2)cc1 was tested, and the “activity, negative = inhibition” value was -28.9% (inactive).
In the case of Cc1ccccc1C(=O)NC(=S)NCC(=O)c1ccccc1, the AC50 is reported as 4.47 µM (active).
FC(F)(F)c1ccccc1-c1nccc(N2CCNCC2)n1 was tested, and the “activity, negative = inhibition” value was -36.9% (inactive).
COCCN1C(=O)C(=O)/C(=C(/O)c2cccc(OC)c2)C1c1ccco1 (centres undefined) was tested, and the “activity, negative = inhibition” value was -15.3% (inactive).
COc1cccc(OC)c1OCCCN1CCOCC1 was tested, and the “activity, negative = inhibition” value was -65% (inactive).
For COc1ccc(Cc2nnc(NC(=O)c3cccc([N+](=O)[O-])c3C)s2)cc1, the “activity, negative = inhibition” value was 10.2% (inactive).
With N=C1CCC[C@@H]1C(=S)SCCC(N)=O the activity, negative = inhibition was -14.4% [at 11.4 µM] (inactive).
With CCN1C(=O)[C@H]2[C@H]3[C@H](O)[C@H](O)C/C(=N/OC[C@@H](O)COCc4ccco4)[C@@H]3CC[C@@H]2C1=O the activity, negative = inhibition was 29.6% [at 11.4 µM] (inactive) and 41.4% [at 11.4 µM] (inactive).
With COc1cc(OC)c2c(c1)C(=O)c1cc(OC)cc(OC)c1C2=O the “activity, negative = inhibition” value was -6.51% (inactive).
CCCCc1ccc(NC(=S)NCc2cccs2)cc1 was tested, and the AC50 was 3.55 µM (active).
COc1ccc(C(=O)N2CCC[C@@]3(CCN(C(=O)NC(C)C)C3)C2)cc1 was tested, and the “activity, negative = inhibition” value was 13.2% (inactive).
For Cc1ccc(SCC(=O)Nc2cccc(NC(=O)c3ccco3)c2)cc1, the AC50 was 7.08 µM (active).
C#CCN1C(C)=C(C(=O)OC)[C@@H](c2cccc([N+](=O)[O-])c2)C(C(=O)OCC)=C1C was tested, and the AC50 was 5.01 µM (active).
COc1ccc(-c2nc3cnc(Nc4ccccc4)nc3n(Cc3cccs3)c2=O)cc1 was tested, and the “activity, negative = inhibition” value was -32.2% (inactive).
In the case of CC(CO)(CO)N=Cc1cc(I)cc(I)c1O, the “activity, negative = inhibition” value is reported as -13.1% [at 11.4 µM] (inactive).
N#CCCn1c(=O)c(-c2cccc(C#N)c2)nc2cnc(Oc3ccccc3)nc21 was tested, and the “activity, negative = inhibition” value was -18.6% (inactive).
For CC(C/C=N/NC(=O)COc1cc(Cl)ccc1Cl)c1ccccc1 (centres undefined), the AC50 was 0.447 µM (active).
O=C(NCc1ccccc1)C(c1ccncc1)N(C(=O)c1csnn1)C1CC1 (centres undefined) was tested, and the AC50 was 8.91 µM (active).
With COc1ccc(-n2c(=O)c(-c3cccc(C#N)c3)nc3cnc(N4CCNCC4)nc32)cc1 the “activity, negative = inhibition” value was -21.4% (inactive).
O=C(O)CCSC1=NCCN1 was tested, and the activity, negative = inhibition was 42% [at 11.4 µM] (inactive).
With NS(=O)(=O)c1ccc(NCc2nc3ccccc3[nH]2)cc1 the activity, negative = inhibition was 39.2% [at 11.4 µM] (inactive).
With O=C(c1ccco1)N1CCC2(CC1)CCN(c1ccc(-c3ccccc3)cc1)CC2 the “activity, negative = inhibition” value was -2.45% (inactive).
For Cc1nn(Cc2c(F)c(F)c(F)c(F)c2F)c(C)c1NC(=O)c1c(-c2ccccc2)nn(-c2ccccc2)c1C, the AC50 was 2.24 µM (active).
With O=C(c1cnccn1)N1CCC[C@@]2(CCN(Cc3cc(C(F)(F)F)cc(C(F)(F)F)c3)C2)C1 the “activity, negative = inhibition” value was -15.7% (inactive).
For COc1cccc(-c2ccc3ncnc(N4CCNCC4)c3c2)c1, the AC50 was 3.16 µM (active).
In the case of Cc1cc(=O)[nH]c(-n2[nH]c(C)cc2=O)n1, the AC50 is reported as “inactive”.
For Cc1ccccc1-c1cc(NCCN2CCOCC2)ncn1, the “activity, negative = inhibition” value was -8.59% (inactive).
For CC1(C)CC(=O)C2=C(C1)Oc1nc3ccccc3cc1C2C(C#N)C#N (centres undefined), the “activity, negative = inhibition” value was -22% (inactive).
COc1ccc(COC(=O)N/N=C2/C[C@@H](O)[C@@H](O)[C@@H]3[C@@H]4C(=O)N(c5cccc(Oc6ccccc6)c5)C(=O)[C@H]4CC[C@@H]23)cc1 was tested, and the “activity, negative = inhibition” value was 20.4% [at 11.4 µM] (inactive).
For O=C(O)CSc1sc(=S)sc1SCC(=O)O, the AC50 was 10 µM (active).
With Cc1cc(C(=O)CSc2nnc(-c3ccccc3)o2)c(C)n1CC1COc2ccccc2O1 (centres undefined) the AC50 was 1.12 µM (active).
In the case of O=C(c1ccco1)N1CCC2(CCCN(c3ccccc3)C2)CC1, the “activity, negative = inhibition” value is reported as -4.32% (inactive).
With CCNc1ncc2nc(CCc3ccccc3)c(=O)n(C)c2n1 the AC50 was 2.51 µM (active).
With O=C(Nc1ccccc1C(=O)Nc1ccc2c(c1)OCO2)c1ccco1 the AC50 was 3.16 µM (active).
With COc1ccccc1-c1ccc2ncnc(N(C)C)c2c1 the AC50 was 0.501 µM (active).
In the case of Cc1cc([N+](=O)[O-])ccc1-c1ccc(C2Nc3ccccc3C(=O)N2O)o1 (centres undefined), the AC50 is reported as 4.47 µM (active).
For CCOc1ccc(OCC)c(-c2c(=O)n(OCc3ccccc3C(=O)OC)c3ccccc3[n+]2[O-])c1, the AC50 was 4.47 µM (active).
With CCOc1ccc(C(=O)O)cc1OC the “activity, negative = inhibition” value was -14.7% (inactive).
For CC1CCCC(C)N1C(=O)C1CC(c2ccc(F)cc2)=NO1 (centres undefined), the AC50 was 17.8 µM (active).
For O=c1c(CCc2ccccc2)nc2cncnc2n1Cc1ccc(F)cc1, the AC50 was 6.31 µM (active).
C/C(CCN1CCCCc2nc(C)c(C)cc21)=N\OC[C@@H](O)COCc1ccco1 was tested, and the activity, negative = inhibition was 11% [at 11.4 µM] (inactive).
In the case of COc1ccc(NC(=O)N2CCCC3(CCN(S(=O)(=O)c4ccccc4)CC3)C2)cc1, the “activity, negative = inhibition” value is reported as -9.43% (inactive).
With C[N+]1(C)CCO[C@](O)(c2ccccc2)C1 the activity, negative = inhibition was 42.8% [at 11.4 µM] (inactive).
With CS(=O)(=O)Nc1cccc(-c2nc(NCc3cccs3)c3ccccc3n2)c1 the AC50 was 10 µM (active).
With c1ccc2c(c1)C(=Nc1ccc(N=C3c4ccccc4-c4ccccc43)cc1)c1ccccc1-2 the activity, negative = inhibition was -36.8% [at 11.4 µM] (inactive).
With O=C(Nc1ccccc1)c1cc(-c2ccccc2Cl)no1 the AC50 was 2.82 µM (active).
In the case of Clc1ccc2c(c1)C(N1CCNCC1)=Nc1ccccc1O2, the activity, negative = inhibition is reported as -17.2% [at 25.6 µM] (inactive).
In the case of FC(F)(F)c1cccc(N2CCN(CC3CC4C=CC3C4)CC2)c1 (centres undefined), the AC50 is reported as 8.91 µM (active).
In the case of C=CCn1c(=O)c(C(=O)NCCN(CC)CC)c(O)c2ccccc21, the “activity, negative = inhibition” value is reported as -15.7% (inactive).
